Experimental data published in PubChem BioAssay (Tox21).
Results filed as inconclusive are left out. Entries that show only a call come without a potency. The source made the active and inactive calls. Calls come from the whole dose curve; as a rule, active = well fitted curve in the direction sought with a large enough effect in the repeat runs; inconclusive = weak or mixed curves; inactive = no such curve, though single readings can be large; an effect the other way counts as inactive or inconclusive.

Experiments:
[1] = target: Cytochrome P450 2D6 (Homo sapiens) (UniProt P10635); experiment: Cytochrome P450 Family 2 Subfamily D Member 6 (CYP2D6) small molecule antagonists: luciferase reporter qHTS assay (AID 1671196); note: series mostly up to about 120 µM; nearly all actives have a fitted effect of over 50% in size
Sequence of Cytochrome P450 2D6 (Homo sapiens) (P10635 whole entry, looked up): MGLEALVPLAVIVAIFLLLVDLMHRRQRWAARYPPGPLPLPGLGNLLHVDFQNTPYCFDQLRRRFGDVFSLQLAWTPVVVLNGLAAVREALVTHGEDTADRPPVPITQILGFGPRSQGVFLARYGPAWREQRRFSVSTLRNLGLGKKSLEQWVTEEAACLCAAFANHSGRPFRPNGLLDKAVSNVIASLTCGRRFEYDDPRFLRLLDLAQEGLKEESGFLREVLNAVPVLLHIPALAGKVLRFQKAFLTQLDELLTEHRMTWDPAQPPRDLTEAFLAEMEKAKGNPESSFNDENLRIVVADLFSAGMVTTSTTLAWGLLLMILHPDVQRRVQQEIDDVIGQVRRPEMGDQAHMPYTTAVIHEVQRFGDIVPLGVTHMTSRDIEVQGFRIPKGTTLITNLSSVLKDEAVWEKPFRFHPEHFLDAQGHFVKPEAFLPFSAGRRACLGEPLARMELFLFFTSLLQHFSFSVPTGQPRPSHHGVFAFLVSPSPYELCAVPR
Outline: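 Room-temperature luminescent CYP2D6 activity assay: compound preincubated 10 min with enzyme–substrate mix, NADPH-initiated reaction 1 h, detection reagent 20 min before reading.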

[2] = target: Cytochrome P450 1A2 (Homo sapiens) (UniProt P05177); experiment: Cytochrome P450 Family 1 Subfamily A Member 2 (CYP1A2) small molecule antagonists: luciferase reporter qHTS assay (AID 1671199); note: potency is the fitted concentration of half-maximal effect; nearly all actives have a fitted effect of over 50% in size
Sequence of Cytochrome P450 1A2 (Homo sapiens) (P05177 whole entry, looked up): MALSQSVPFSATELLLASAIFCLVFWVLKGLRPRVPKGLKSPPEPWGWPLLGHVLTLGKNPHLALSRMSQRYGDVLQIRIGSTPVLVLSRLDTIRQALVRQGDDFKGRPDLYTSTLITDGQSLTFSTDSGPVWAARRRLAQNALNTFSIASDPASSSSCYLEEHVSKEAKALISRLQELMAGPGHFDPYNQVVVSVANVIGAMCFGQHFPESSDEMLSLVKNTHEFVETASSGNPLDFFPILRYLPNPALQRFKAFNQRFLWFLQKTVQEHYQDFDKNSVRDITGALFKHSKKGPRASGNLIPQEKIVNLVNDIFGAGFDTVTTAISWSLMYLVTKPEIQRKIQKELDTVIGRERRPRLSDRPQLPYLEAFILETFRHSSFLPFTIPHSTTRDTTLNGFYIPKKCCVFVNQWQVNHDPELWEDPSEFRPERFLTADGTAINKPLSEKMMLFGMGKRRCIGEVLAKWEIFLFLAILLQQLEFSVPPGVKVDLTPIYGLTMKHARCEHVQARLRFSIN
Outline: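 Room-temperature CYP1A2 reaction with proluciferin substrate: compounds added from DMSO, 10 min preincubation, NADPH regeneration for 1 h. Luciferin detection reagent then added; luminescence recorded as RLU.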

[3] = target: Voltage-gated inwardly rectifying potassium channel KCNH2 (Homo sapiens) (UniProt Q12809); experiment: Human Ether-a-go-go-Related Gene (hERG) channel small molecule antagonists: fluorescence cell-based qHTS assay (AID 1671200);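 note: hERG-expressing U2OS cells given a thallium stimulus after FluxOR II dye loading; series mostly up to about 77 µM; nearly all actives have a fitted effect of over 50% in size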
Sequence of Voltage-gated inwardly rectifying potassium channel KCNH2 (Homo sapiens) (Q12809 whole entry, looked up): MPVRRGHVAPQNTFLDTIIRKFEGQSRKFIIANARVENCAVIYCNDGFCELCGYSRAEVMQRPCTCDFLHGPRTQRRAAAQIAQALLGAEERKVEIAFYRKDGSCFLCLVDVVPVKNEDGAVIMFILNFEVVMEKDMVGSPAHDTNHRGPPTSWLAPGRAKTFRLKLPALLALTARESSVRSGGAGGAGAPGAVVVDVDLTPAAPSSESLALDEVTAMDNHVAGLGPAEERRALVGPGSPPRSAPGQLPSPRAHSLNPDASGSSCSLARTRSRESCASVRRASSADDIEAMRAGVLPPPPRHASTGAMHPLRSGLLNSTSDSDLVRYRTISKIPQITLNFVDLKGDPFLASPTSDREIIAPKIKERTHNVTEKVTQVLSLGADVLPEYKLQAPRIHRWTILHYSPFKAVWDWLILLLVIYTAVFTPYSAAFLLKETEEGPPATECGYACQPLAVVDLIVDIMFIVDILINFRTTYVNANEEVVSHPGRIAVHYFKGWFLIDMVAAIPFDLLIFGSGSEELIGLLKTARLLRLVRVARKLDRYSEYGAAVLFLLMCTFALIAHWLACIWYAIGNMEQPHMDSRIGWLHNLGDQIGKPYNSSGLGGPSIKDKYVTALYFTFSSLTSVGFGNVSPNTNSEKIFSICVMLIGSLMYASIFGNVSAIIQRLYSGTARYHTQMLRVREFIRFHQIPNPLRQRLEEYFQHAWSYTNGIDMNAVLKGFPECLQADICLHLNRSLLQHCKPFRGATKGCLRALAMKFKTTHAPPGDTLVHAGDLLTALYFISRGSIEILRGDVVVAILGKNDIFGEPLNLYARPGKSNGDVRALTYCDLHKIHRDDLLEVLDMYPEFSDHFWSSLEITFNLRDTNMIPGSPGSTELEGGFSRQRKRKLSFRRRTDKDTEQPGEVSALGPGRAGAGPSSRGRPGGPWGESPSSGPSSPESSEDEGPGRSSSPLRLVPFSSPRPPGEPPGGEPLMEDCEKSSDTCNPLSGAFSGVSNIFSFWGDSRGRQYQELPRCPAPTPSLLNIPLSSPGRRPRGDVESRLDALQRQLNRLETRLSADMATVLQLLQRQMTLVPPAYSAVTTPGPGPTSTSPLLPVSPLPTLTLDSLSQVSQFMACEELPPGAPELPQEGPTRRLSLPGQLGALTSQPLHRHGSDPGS
Outline: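 U2OS cells expressing the channel were plated at 1000 cells/well, incubated overnight at 37 C, then loaded with FluxOR II thallium-sensitive dye for 1 h at room temperature in the dark, with a further 10 min at room temperature before stimulation.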

[4] = target: Cytochrome P450 3A4 (Homo sapiens) (UniProt P08684); experiment: Cytochrome P450 Family 3 Subfamily A Member 4 (CYP3A4) small molecule antagonists: luciferase reporter qHTS assay (AID 1671201); note: series mostly up to about 120 µM; nearly all actives have a fitted effect of over 50% in size
Sequence of Cytochrome P450 3A4 (Homo sapiens) (P08684 whole entry, looked up): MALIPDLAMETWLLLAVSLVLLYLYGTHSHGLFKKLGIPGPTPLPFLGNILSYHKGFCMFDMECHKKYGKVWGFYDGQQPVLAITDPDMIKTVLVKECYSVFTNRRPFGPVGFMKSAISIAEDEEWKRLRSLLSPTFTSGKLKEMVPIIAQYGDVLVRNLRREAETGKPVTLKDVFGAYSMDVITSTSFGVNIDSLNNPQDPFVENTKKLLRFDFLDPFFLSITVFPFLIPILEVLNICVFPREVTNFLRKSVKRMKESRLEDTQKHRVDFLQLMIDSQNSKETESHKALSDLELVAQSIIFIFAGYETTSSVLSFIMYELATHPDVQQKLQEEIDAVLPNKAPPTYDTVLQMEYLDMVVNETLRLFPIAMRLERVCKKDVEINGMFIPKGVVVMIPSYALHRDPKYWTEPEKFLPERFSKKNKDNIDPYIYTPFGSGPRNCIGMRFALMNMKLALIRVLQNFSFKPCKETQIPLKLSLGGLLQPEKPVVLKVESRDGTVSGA
Outline: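 P450-Glo CYP3A4 system with proluciferin substrate; compounds preincubated 10 min RT with enzyme-substrate mix, then NADPH regeneration added for 1 h RT. Detection reagent 20 min, luminescence read as relative luminescence units.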

[5] = target: Cytochrome P450 2C19 (Homo sapiens) (UniProt P33261); experiment: Cytochrome P450 Family 2 Subfamily C Member 19 (CYP2C19) small molecule antagonists: luciferase reporter qHTS assay (AID 1671197); note: nearly all actives have a fitted effect of over 65% in size; note: potency is the fitted concentration of half-maximal effect
Sequence of Cytochrome P450 2C19 (Homo sapiens) (P33261 whole entry, looked up): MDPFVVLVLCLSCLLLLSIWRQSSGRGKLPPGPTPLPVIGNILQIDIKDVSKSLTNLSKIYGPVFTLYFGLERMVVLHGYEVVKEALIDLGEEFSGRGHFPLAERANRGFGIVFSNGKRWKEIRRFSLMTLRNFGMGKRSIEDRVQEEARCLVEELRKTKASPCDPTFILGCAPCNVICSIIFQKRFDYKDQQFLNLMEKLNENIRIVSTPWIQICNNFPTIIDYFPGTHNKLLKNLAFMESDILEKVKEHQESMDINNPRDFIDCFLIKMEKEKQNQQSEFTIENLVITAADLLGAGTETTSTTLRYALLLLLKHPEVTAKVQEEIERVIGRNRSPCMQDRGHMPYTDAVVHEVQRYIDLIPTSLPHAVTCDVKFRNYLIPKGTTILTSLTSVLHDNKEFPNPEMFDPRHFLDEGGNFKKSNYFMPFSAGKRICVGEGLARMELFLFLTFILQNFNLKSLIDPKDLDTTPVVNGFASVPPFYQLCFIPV
Outline: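 CYP2C19 P450-Glo, 1536-well qHTS. Cpd + enzyme/proluciferin substrate 10 min RT; + NADPH regen, 37C 1 h; stop with luciferin detection reagent, 20 min RT, luminescence (RLU). Pos ctrl ketoconazole.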

[6] = target: Cytochrome P450 2C9 (Homo sapiens) (UniProt P11712); experiment: Cytochrome P450 Family 2 Subfamily C Member 9 (CYP2C9) small molecule antagonists: luciferase reporter qHTS assay (AID 1671198)
Sequence of Cytochrome P450 2C9 (Homo sapiens) (P11712 whole entry, looked up): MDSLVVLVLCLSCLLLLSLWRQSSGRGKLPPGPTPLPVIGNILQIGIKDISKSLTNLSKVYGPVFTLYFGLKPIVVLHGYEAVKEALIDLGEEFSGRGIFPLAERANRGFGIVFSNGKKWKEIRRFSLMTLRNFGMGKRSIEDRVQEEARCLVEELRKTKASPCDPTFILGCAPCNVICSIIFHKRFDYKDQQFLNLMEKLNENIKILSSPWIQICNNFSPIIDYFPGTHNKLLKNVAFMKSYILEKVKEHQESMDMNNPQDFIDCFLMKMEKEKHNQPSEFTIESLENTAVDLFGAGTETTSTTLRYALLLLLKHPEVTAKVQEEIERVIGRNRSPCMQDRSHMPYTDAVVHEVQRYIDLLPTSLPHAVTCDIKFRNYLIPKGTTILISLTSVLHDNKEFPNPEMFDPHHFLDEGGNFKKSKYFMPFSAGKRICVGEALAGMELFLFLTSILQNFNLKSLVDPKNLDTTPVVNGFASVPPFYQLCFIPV
Outline: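 Enzyme-substrate mix preincubated with compound 10 min at room temperature; reaction started with NADPH regeneration solution, 1 h 37C. Luminescent luciferin product read after 20 min detection reagent.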

Row | Structure (SMILES) | Potency [1] | Potency [2] | Potency [3] | Potency [4] | Potency [5] | Potency [6]
1 | CCCCCCCCC(=O)Cl | inactive | 64 µM (active) | inactive | inactive |  | 
2 | CN(CCOc1ccc(NS(C)(=O)=O)cc1)CCc1ccc(NS(C)(=O)=O)cc1 |  |  |  |  | inactive | inactive
3 | CCCCOCCOC(=O)COc1nc(Cl)c(Cl)cc1Cl |  | 39.9 µM (active) |  | inactive | 31.7 µM (active) | inactive
